Laboratory results taken from publication PMC7819943, “Rice protein-binding microarrays: a tool to detect cis-acting elements near promoter regions in rice”.
Whole data set: some 39,000 sequences, median “fluorescence intensity (a.u.)” near 4,300, cut for the highest 2% near 39,000. Only a selection was taken, and the highest values are over-represented in it overall.

Molecular target: T1, OsSMF1 (Oryza sativa, UniProt Q6ZLB0 1-436)
T1 sequence: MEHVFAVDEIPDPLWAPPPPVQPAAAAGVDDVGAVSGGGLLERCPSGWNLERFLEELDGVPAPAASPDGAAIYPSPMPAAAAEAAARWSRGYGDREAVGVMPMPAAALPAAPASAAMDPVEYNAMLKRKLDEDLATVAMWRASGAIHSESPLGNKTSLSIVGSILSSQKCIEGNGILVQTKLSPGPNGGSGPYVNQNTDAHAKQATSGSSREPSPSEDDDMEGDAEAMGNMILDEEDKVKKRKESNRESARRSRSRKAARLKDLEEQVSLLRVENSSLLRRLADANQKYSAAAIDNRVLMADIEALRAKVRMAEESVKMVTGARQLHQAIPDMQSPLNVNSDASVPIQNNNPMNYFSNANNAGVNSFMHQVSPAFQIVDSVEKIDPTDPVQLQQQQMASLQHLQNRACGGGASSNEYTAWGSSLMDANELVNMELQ
Assay: protein-binding microarray (RPBM); PBS, 2% BSA, 51.3 ng/ul salmon testes DNA, 50 uM zinc acetate, 200 nM TF, 25 C, 1 h; high values mean tight binding
Conditions: protein: recombinant; tags: N-terminal polyhistidine and DsRed monomer fusion (pET32a); chain copies: 2; label: CyDye5-dUTP incorporated in the synthesized complementary strand; 3' TTTTT single-stranded linker to array surface; dsDNA, one strand shown
In short: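 The binding signal is fluorescence intensity per array feature (arbitrary units). Readings came from an Axon 4000B scanner after a washed, 2% BSA-blocked, double-stranded custom Agilent array had been incubated for 1 h at 25 °C with 200 nM protein and 50 µM zinc acetate. The protein was a Ni–NTA-purified transcription factor fused N-terminally to polyhistidine and DsRed, expressed in E. coli BL21-CodonPlus.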

Sequence	binding signal
ACAGTAGCACCGGAAAGCTGCATGTGAAGTCTAGTCAACGCGGAGTCACCTAGTGCAG	4250 fluorescence intensity (a.u.)
AGATGGCGGCGGCGGCGCAGATCCGGCCTCCACGCGCGCACGGAGTCACCTAGTGCAG	3940 fluorescence intensity (a.u.)
TTGGCCACCTCCACCTCACTCGCATGAAGGCTAAGTGAGCCGGAGTCACCTAGTGCAG	4160 fluorescence intensity (a.u.)
GCACCAGCGGTCCTCAAACTTGTAAGGGTGTGTCATCTAGCGGAGTCACCTAGTGCAG	3660 fluorescence intensity (a.u.)
CTCAAAACCACACCGTTAAATGTTTTACCCTACTCTCGTACGGAGTCACCTAGTGCAG	39200 fluorescence intensity (a.u.)
CAAGACGGATTTATTAAGCCTAATTAATCTATCATTAGCGCGGAGTCACCTAGTGCAG	4110 fluorescence intensity (a.u.)
TCGTCGCCCACTGCCACCGCTGACGTCACCGCACTCTCGCCGGAGTCACCTAGTGCAG	30500 fluorescence intensity (a.u.)
GTTGTTGATGTGATTGTGTGTATTCAAGTAGAGATTGGGTCGGAGTCACCTAGTGCAG	3240 fluorescence intensity (a.u.)
GTTCAGCTATCAAAGTCCCTGAATAGTTTAGATTTACATTCGGAGTCACCTAGTGCAG	14100 fluorescence intensity (a.u.)
GTGGGCTTAGACGGCCCAGTCATGACCCTTTCATTTCGTGCGGAGTCACCTAGTGCAG	3440 fluorescence intensity (a.u.)
TTAATTATTAAATTCTTTTCACTGTCTACTACTTGTTCCGCGGAGTCACCTAGTGCAG	22300 fluorescence intensity (a.u.)
TCGCCGGGCTTCTCTACGAGTACCTCGTCATCCCGTCCACCGGAGTCACCTAGTGCAG	5700 fluorescence intensity (a.u.)
AAAACTTGCAACTGCAATTCATGTCAATTTGCCACATCACCGGAGTCACCTAGTGCAG	13200 fluorescence intensity (a.u.)
AAATGGGGCCTAGAGTTCCAACCAATTGCAGCAAGAGCAGCGGAGTCACCTAGTGCAG	3230 fluorescence intensity (a.u.)
TCTCTCTCTCTCTCGCCATCGTCACTGCGGCTGCTGCTGCCGGAGTCACCTAGTGCAG	3810 fluorescence intensity (a.u.)
GAGGAAGAACCTTACGCTCAAACGAAACGGAACCAGTAGGCGGAGTCACCTAGTGCAG	55100 fluorescence intensity (a.u.)
GTCCTAAAGTACTTATTGTGTCCGGTTTTGGTTAGTTAAGCGGAGTCACCTAGTGCAG	3210 fluorescence intensity (a.u.)
TCAATAGAAAATAAACTGATTCATGTTAAAACCTTCACACCGGAGTCACCTAGTGCAG	46600 fluorescence intensity (a.u.)
ACCCACACACCCACACCCACACGTCAAAGACCCACGGTTTCGGAGTCACCTAGTGCAG	3160 fluorescence intensity (a.u.)
CACTCCAGAACCAAACGTTTGATGACTCTCTGCTTTTGCGCGGAGTCACCTAGTGCAG	4570 fluorescence intensity (a.u.)
TCTCGCTTAATGTTTTCTTTACACATACGATGCTTTAGATCGGAGTCACCTAGTGCAG	3790 fluorescence intensity (a.u.)
GGCAGGACGGCAGGAGGCCTGTTCGCTTGAGGTGTCTAGCCGGAGTCACCTAGTGCAG	39800 fluorescence intensity (a.u.)
AATATAATGGCCGCTCGCTGATGGGTGCGTCATGCACCCTCGGAGTCACCTAGTGCAG	4060 fluorescence intensity (a.u.)

Sequence	binding signal
TACTAATTTAATCCCCTTTGATCTGCTGACTGGTTTACTACGGAGTCACCTAGTGCAG	5140 fluorescence intensity (a.u.)
AAATTCCACGTGCCACATATTTCGTTCATTTGAGTTTATTCGGAGTCACCTAGTGCAG	8820 fluorescence intensity (a.u.)
CTTTTGGTCTCGCGCCCACTGACACGTGGGTCCCACGCTCCGGAGTCACCTAGTGCAG	6100 fluorescence intensity (a.u.)
GGCCGCGTGCGTGTGTCCAAACCTTCTCCACGCATTTCCTCGGAGTCACCTAGTGCAG	4220 fluorescence intensity (a.u.)
ATGATAACTTTTATGGTTTTGGCCGTCTGGGGATCGGAATCGGAGTCACCTAGTGCAG	65500 fluorescence intensity (a.u.)
CACACATTCGCACCGCCGACGCCGAACAGAACAACAACAACGGAGTCACCTAGTGCAG	64700 fluorescence intensity (a.u.)
TGTCATTGACTCACGTGGGTCCTACATGTCATTGAGCTTTCGGAGTCACCTAGTGCAG	10300 fluorescence intensity (a.u.)
TGGCTTCACTTGCAACGGTACAAGAACCACCATCACTTCCCGGAGTCACCTAGTGCAG	40100 fluorescence intensity (a.u.)
GGCAGCCATTCCCACCGCGCCACACGCGCCACACGCCCCGCGGAGTCACCTAGTGCAG	3240 fluorescence intensity (a.u.)
GCTATATTAAACATTTGCTAATGACAAATTAATTAGCTTACGGAGTCACCTAGTGCAG	14700 fluorescence intensity (a.u.)
GAACGGTAGAATGATTATTGCTCCTTCAGTTTTCGAGTAACGGAGTCACCTAGTGCAG	3320 fluorescence intensity (a.u.)
CACTTGATGAGCTCCTCTCCATGTCCTCAAACGTACTGAACGGAGTCACCTAGTGCAG	25100 fluorescence intensity (a.u.)
TGCACTATTCTATATTATATTATGCAAGTTTATTTTACGACGGAGTCACCTAGTGCAG	3260 fluorescence intensity (a.u.)
TCGCTCGCTCGCCTGCCAAATCTGCATTGGTGCTAGGAGGCGGAGTCACCTAGTGCAG	3730 fluorescence intensity (a.u.)
AAAGTTTCATGCCTGAGATGTTATGTTACGTGTCTATCCACGGAGTCACCTAGTGCAG	7680 fluorescence intensity (a.u.)
CGCCATGGGCGACATCGACATCTACAGCCTCTACACTCCGCGGAGTCACCTAGTGCAG	44200 fluorescence intensity (a.u.)
TCCCTCTGACATGGTTCATTGATAGGTGGACTCTCTATTCCGGAGTCACCTAGTGCAG	3240 fluorescence intensity (a.u.)
ATCTTTAGTCCCGGATTGGTAGTTCCGGTTTGAAAACCGGCGGAGTCACCTAGTGCAG	3760 fluorescence intensity (a.u.)
AGTATGCTTTTCTTAACGATGACGTCAGCATACACCTCGGCGGAGTCACCTAGTGCAG	45200 fluorescence intensity (a.u.)
ACGACATGCGTGCAAATGCATTGTAAATTTGTAATACGGCCGGAGTCACCTAGTGCAG	22300 fluorescence intensity (a.u.)
GTCCCCGGCCTCGGCGCGCGGCGAGCACCGTGCCGCCCCACGGAGTCACCTAGTGCAG	24000 fluorescence intensity (a.u.)
TCCGCGGCTCCGCGCTCTCCCCTCGCCGGTGTCACCGCTCCGGAGTCACCTAGTGCAG	3390 fluorescence intensity (a.u.)
